Each structure is given as a SMILES string.

The assay concerns PRKD1.
Take `C[C@@H]1CCNC(=O)c2cc3ccc(C(=O)Nc4nc5ccccc5n4CCCN(C)C)cc3n21` [BI00645435]: the Kinases covered entry is “PRKD1”.

With `COc1ccc2nc(-c3cccc(C)n3)nc(Nc3ccncc3)c2c1` [GSK204919], the Kinases covered result was “PRKD1”.

Consider `Cc1cccc(-c2cc(Nc3ccncc3)c3ccccc3n2)n1` [GSK223675], for which the Kinases covered result is on record as “PRKD1”.

Take `Cc1cccc(-c2nc(Nc3ccncc3)c3ccccc3n2)n1` [GW855857]: the Kinases covered result was “PRKD1”.

For the origin of these results see article PMC7826789 (International Journal of Molecular Sciences, 2021).
